Some test systems named below: SR leukemia; RPMI-8226 leukemia; OVCAR-8 ovarian; OVCAR-5 ovarian; OVCAR-4 ovarian; SK-OV-3 ovarian; IGROV1 ovarian; OVCAR-3 ovarian; HS 578T breast; NCI/ADR-RES ovarian.
Common to all, as to test: NCI-60 one-dose screen, 48 h (100 = growth as untreated, 0 = no growth, -100 = all killed)
Common to all, as to conditions: 10 µM

The panel holds about 83,000 compounds, 20% with a hit somewhere; the sample as a whole holds those more often.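 How to read the values: 0–100, growth inhibition (40 = 60% inhibited); 0, no net growth; -100 to 0, cell death (-40 = 40% of starting cells died; -100 = all dead).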 Values without a mark were called inactive. Active and inactive are the calls of the source. How the source made its calls: active means growth percent below 10; inactive means the rest.

For `Nc1nc2c(nnn2C2CC(O)C(CO)O2)c(=O)[nH]1` (stereo not given), the growth was 32% in the experiment with SR leukemia; 36.2% with RPMI-8226 leukemia; 38.4% in the experiment on OVCAR-8 ovarian; 87.8% in the experiment with OVCAR-5 ovarian; 51.4% in the experiment with OVCAR-4 ovarian; 20.2% with SK-OV-3 ovarian. The growth was 67.6% in the experiment on IGROV1 ovarian, 40.8% with OVCAR-3 ovarian, 75.4% with HS 578T breast and 30.2% with NCI/ADR-RES ovarian.

In the case of `CCC(OC(=O)CC(C)C)c1ccccc1` (stereo not given), the growth with SR leukemia was 101%; in the experiment on RPMI-8226 leukemia, 105%; in the experiment on OVCAR-8 ovarian, 93.4%; in the experiment on OVCAR-5 ovarian, 104%; in the experiment on OVCAR-4 ovarian it was 112%; in the experiment with SK-OV-3 ovarian, 102%. In addition, the growth in the experiment on IGROV1 ovarian was 111%; with OVCAR-3 ovarian, 107%; in the experiment on HS 578T breast, 104%; in the experiment on NCI/ADR-RES ovarian it was 98.8%.

For `CCOC(=O)c1cc(-c2ccccc2)nc(N)n1`, the growth was 106% in the experiment with SR leukemia; 99.6% in the experiment on RPMI-8226 leukemia; 103% in the experiment with OVCAR-8 ovarian; 98.2% with OVCAR-5 ovarian; 107% with OVCAR-4 ovarian; 103% in the experiment on SK-OV-3 ovarian. Further, the growth in the experiment on IGROV1 ovarian was 103%; in the experiment with OVCAR-3 ovarian it was 109%; with HS 578T breast, 92.5%; in the experiment on NCI/ADR-RES ovarian, 100%.

For `COC(=O)c1cnc2c(c1)Oc1ccccc1-c1ccnn1-2`, the growth was 85% in the experiment on SR leukemia; 95% in the experiment with RPMI-8226 leukemia; 91.9% in the experiment with OVCAR-8 ovarian; 108% in the experiment on OVCAR-5 ovarian; 103% with OVCAR-4 ovarian; 95.4% with SK-OV-3 ovarian. In addition, the growth in the experiment on IGROV1 ovarian is 95.7%; with OVCAR-3 ovarian, 114%; in the experiment on HS 578T breast it was 93.7%; in the experiment on NCI/ADR-RES ovarian, 105%.

Consider `C=CCN1C(=O)/C(=C\c2ccc3c(c2)CCC3)SC1=S`, for which the growth was 93.1% in the experiment on SR leukemia; 91.9% in the experiment with RPMI-8226 leukemia; 104% in the experiment with OVCAR-8 ovarian; 99.8% in the experiment on OVCAR-5 ovarian; 106% with OVCAR-4 ovarian; 98.6% with SK-OV-3 ovarian. The growth is 106% with IGROV1 ovarian, 109% in the experiment on OVCAR-3 ovarian, 112% in the experiment with HS 578T breast and 105% in the experiment with NCI/ADR-RES ovarian.

Turning to `CC1(CO)CCCC12OCCO2` (stereo not given), the growth with SR leukemia is 93.3%; in the experiment on RPMI-8226 leukemia it was 100%; in the experiment on OVCAR-8 ovarian, 106%; with OVCAR-5 ovarian, 97.3%; in the experiment with OVCAR-4 ovarian it was 111%; in the experiment on SK-OV-3 ovarian it was 111%. Besides, the growth in the experiment on IGROV1 ovarian is 104%; in the experiment with OVCAR-3 ovarian it was 108%; in the experiment with HS 578T breast it was 119%; in the experiment on NCI/ADR-RES ovarian, 113%.

Take `Nc1ccccc1NC(=O)CCCCCCC(=O)Nc1ccc2c(c1)/C(=C/c1ccc[nH]1)C(=O)N2`: the growth with SR leukemia was 26.8%; with RPMI-8226 leukemia it was -17.6% (active); with OVCAR-8 ovarian it was 26.2%; in the experiment with OVCAR-5 ovarian, 67%; in the experiment on OVCAR-4 ovarian, 35.1%; in the experiment on SK-OV-3 ovarian, 38.4%. Also, the growth in the experiment on IGROV1 ovarian was 49.7%; in the experiment with OVCAR-3 ovarian, 29.3%; with HS 578T breast, 27.5%; in the experiment on NCI/ADR-RES ovarian, 93.1%.

Regarding `O=C(Nc1cccc(-c2nc3ccccc3[nH]2)c1)c1cccc(NC(=O)c2ccco2)c1`, the growth is 23.5% with SR leukemia; 69.2% in the experiment with RPMI-8226 leukemia; 87.2% in the experiment on OVCAR-8 ovarian; 93.8% in the experiment on OVCAR-5 ovarian; 80% with OVCAR-4 ovarian; 102% in the experiment with SK-OV-3 ovarian. In addition, the growth in the experiment with IGROV1 ovarian is 86.2%; with OVCAR-3 ovarian, 98.3%; in the experiment with HS 578T breast, 79.4%; in the experiment on NCI/ADR-RES ovarian, 84.9%.

For `COc1cc(/C=C/C(=O)c2cc(-c3ccc(F)cc3)ccc2O)cc(OC)c1OC`, the growth in the experiment on SR leukemia was 49.9%; with RPMI-8226 leukemia, 7.24% (active); with OVCAR-8 ovarian, 66.7%; in the experiment with OVCAR-5 ovarian, 97.5%; with OVCAR-4 ovarian, 68.3%; in the experiment with SK-OV-3 ovarian, 89.5%. Also, the growth in the experiment with IGROV1 ovarian was 84.1%; with OVCAR-3 ovarian it was 82.4%; in the experiment on HS 578T breast it was 86%; in the experiment with NCI/ADR-RES ovarian it was 72.1%.

As for `COc1ccc(-c2cc(/C=C3\C(=O)Nc4cc(Cl)ccc43)[nH]n2)cc1`, the growth is 19.3% with SR leukemia; 19.7% in the experiment on RPMI-8226 leukemia; 48.1% in the experiment with OVCAR-8 ovarian; 69.4% with OVCAR-5 ovarian; 64.1% with OVCAR-4 ovarian; 28.8% in the experiment on SK-OV-3 ovarian. For the same compound, the growth in the experiment with IGROV1 ovarian is 42.6%; with OVCAR-3 ovarian it was -3% (active); with HS 578T breast, -4.18% (active); with NCI/ADR-RES ovarian it was 9.42% (active).

For `COc1c(-c2c3sc(=O)[nH]c3nc3c2c(=O)[nH]n3C(C)C)cc2c(c1OC)OCO2`, the growth is 84.9% in the experiment with SR leukemia; 93.2% in the experiment with RPMI-8226 leukemia; 98.8% in the experiment on OVCAR-8 ovarian; 96.7% in the experiment with OVCAR-5 ovarian; 107% in the experiment on OVCAR-4 ovarian; 99.5% in the experiment on SK-OV-3 ovarian. For the same compound, the growth was 102% in the experiment on IGROV1 ovarian, 113% in the experiment on OVCAR-3 ovarian, 99.2% in the experiment with HS 578T breast and 99.8% with NCI/ADR-RES ovarian.

In the case of `CCc1nn2c(-c3ccccc3)c(-c3cc(OC)c(OC)c(OC)c3)nc2s1`, the growth in the experiment with SR leukemia is 59.4%; in the experiment with RPMI-8226 leukemia, 60.2%; in the experiment on OVCAR-8 ovarian it was 88.1%; with OVCAR-5 ovarian, 98.5%; with OVCAR-4 ovarian, 68.5%; in the experiment on SK-OV-3 ovarian, 102%. Besides, the growth was 87.3% in the experiment on IGROV1 ovarian, 92% with OVCAR-3 ovarian, 69.8% in the experiment on HS 578T breast and 77.1% in the experiment with NCI/ADR-RES ovarian.

As for `COc1ccccc1Cn1cc2c(c1-c1ccccc1)CCc1cnoc1-2`, the growth with SR leukemia was 26.3%; with RPMI-8226 leukemia it was 38.8%; with OVCAR-8 ovarian it was 56%; with OVCAR-5 ovarian, 77.2%; in the experiment on OVCAR-4 ovarian, 61.4%; with SK-OV-3 ovarian, 19.1%. The growth in the experiment with IGROV1 ovarian is 44.8%; with OVCAR-3 ovarian, 6.99% (active); in the experiment with HS 578T breast, 9.97% (active); in the experiment with NCI/ADR-RES ovarian, 21.3%.

With `COc1ccc(-c2oncc2-c2cc(OC)c3c(c2)OCO3)cc1`, the growth in the experiment on SR leukemia is 7.62% (active); in the experiment with RPMI-8226 leukemia, 23.8%; in the experiment with OVCAR-8 ovarian, 35.6%; with OVCAR-5 ovarian, 37.9%; in the experiment with OVCAR-4 ovarian, 66.2%; with SK-OV-3 ovarian, 19.7%. Moreover, the growth in the experiment with IGROV1 ovarian is 53.3%; with OVCAR-3 ovarian, 7.36% (active); in the experiment on HS 578T breast, 4.09% (active); in the experiment with NCI/ADR-RES ovarian it was 18.5%.

Source of the values: PubChem BioAssay (NCI).
